Laboratory results taken from PubChem BioAssay (EPA / NIEHS).
Inconclusive results are not listed. The source made the active and inactive calls. Rule for the calls, unless noted: active = hit-call score of the fitted dose curve at least 0.9, where 1 is the maximum; inactive = score below 0.9.

Columns and labels:
[1] = molecular target: Nuclear respiratory factor 1 (Homo sapiens) (UniProt Q16656); assay: ATG_NRF1_CIS: Attagene CIS-FACTORIAL HepG2 Assay for human Nuclear Respiratory Factor 1 (NRF1) Orphan Gene (AID 2282987); settings: HepG2 NRF1 cis-element reporter, Attagene multiplex; actives raise or lower the signal
Nuclear respiratory factor 1 (Homo sapiens), sequence (Q16656 whole entry, looked up): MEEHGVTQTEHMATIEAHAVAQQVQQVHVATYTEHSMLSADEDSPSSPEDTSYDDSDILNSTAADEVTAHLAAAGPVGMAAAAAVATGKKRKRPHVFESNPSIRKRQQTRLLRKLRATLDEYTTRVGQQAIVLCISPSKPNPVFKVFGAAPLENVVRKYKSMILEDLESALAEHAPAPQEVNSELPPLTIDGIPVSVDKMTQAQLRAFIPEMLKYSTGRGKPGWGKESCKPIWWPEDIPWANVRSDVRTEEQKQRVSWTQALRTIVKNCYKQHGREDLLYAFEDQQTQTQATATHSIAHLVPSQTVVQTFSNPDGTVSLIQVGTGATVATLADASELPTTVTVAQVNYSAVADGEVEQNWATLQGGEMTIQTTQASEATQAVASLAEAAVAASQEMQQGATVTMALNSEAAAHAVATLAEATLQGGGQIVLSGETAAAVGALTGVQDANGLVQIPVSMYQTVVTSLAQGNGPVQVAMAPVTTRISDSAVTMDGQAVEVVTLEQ
In short: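 Human hepatoma HepG2 cells carrying transfected promoter-regulated reporter units were incubated with test chemicals for 24 h. Reporter transcripts were measured by RT-PCR plus capillary electrophoresis, and endpoints derived by bidirectional fitting with DMSO as baseline.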

[2] = ATG_NFI_CIS: Attagene CIS-FACTORIAL HepG2 Assay for human Nuclear Factor I (NFI) (AID 2282989); settings: HepG2 cis-regulatory reporter, NFI response element transcription; actives raise or lower the signal
In short: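 Cells: human liver HepG2, transiently transfected with promoter-regulated reporter transcription units. Exposure 24 h. Detection: fluorescent RT-PCR products separated by capillary electrophoresis, normalised to DMSO negative control.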

[3] = molecular target: Myc proto-oncogene protein (Homo sapiens) (UniProt P01106); assay: ATG_Myc_CIS: Attagene CIS-FACTORIAL HepG2 Assay for human Myelocytomatosis (Myc) Proto-Oncogene Transcription Factor (AID 2282990); settings: HepG2, Attagene cis-reporter transcription factor activity; actives raise or lower the signal
Myc proto-oncogene protein (Homo sapiens), sequence (P01106 whole entry, looked up, the tested form may be a part): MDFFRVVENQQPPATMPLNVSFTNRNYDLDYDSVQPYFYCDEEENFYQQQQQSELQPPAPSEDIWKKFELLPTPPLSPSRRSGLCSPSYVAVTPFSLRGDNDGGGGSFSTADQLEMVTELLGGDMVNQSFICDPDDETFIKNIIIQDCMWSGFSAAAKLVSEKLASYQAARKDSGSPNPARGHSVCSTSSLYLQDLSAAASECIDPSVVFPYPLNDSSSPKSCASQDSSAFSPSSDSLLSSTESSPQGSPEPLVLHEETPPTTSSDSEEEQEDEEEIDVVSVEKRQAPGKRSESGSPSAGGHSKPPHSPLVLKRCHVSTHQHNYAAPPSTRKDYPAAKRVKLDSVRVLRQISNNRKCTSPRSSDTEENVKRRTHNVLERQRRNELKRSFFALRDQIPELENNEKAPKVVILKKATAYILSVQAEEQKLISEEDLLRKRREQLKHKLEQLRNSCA
In short: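 After 24 h chemical treatment of HepG2 cells carrying multiplexed cis-regulated reporter constructs, reporter transcripts quantified by RT-PCR and capillary electrophoresis of fluorescent fragments. Gain or loss fitted against DMSO baseline.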

[4] = ATG_NF_kB_CIS: Attagene CIS-FACTORIAL HepG2 Assay for human Nuclear Factor Kappa B (NF-kB) (AID 2282991); settings: HepG2 Attagene cis-factorial NF-kB reporter mRNA; actives raise or lower the signal
In short: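 Multiplexed cis-reporter assay in transiently transfected HepG2. 24 h treatment; RNA isolated, RT-PCR, labelled fragments resolved by CE. DMSO baseline.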

[5] = ATG_NRF2_ARE_CIS: Attagene CIS-FACTORIAL HepG2 Assay for human Nuclear Factor Erythroid 2 Related Factor 2 (NFR2) response to Antioxidant Response Elements (ARE) (AID 2282992); settings: HepG2 Attagene ARE/NRF2 reporter, transcription factor activity; actives raise or lower the signal;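 for AC50: reporter mRNA level measured by RT-PCR and capillary electrophoresis fluorescence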
In short: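 Transient MRTU transfection of HepG2; 24 h compound exposure; TriZol RNA, RT with oligo(dT), PCR, 6-FAM primer extension, HpaI cut, CE. Bidirectional fit vs DMSO.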

[6] = ATG_Oct_MLP_CIS: Attagene CIS-FACTORIAL HepG2 Assay for human Octamer-Binding Transcription Factor (Oct) (AID 2282993); settings: HepG2 Attagene cis-factorial Oct reporter, mRNA; actives raise or lower the signal
In short: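 HepG2, transient MRTU transfection, cis promoter elements; 24 h dosing; RT-PCR/CE fluorescence read-out of reporter mRNA; fit both directions vs DMSO.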

[7] = molecular target: Cellular tumor antigen p53 (Homo sapiens) (UniProt P04637); assay: ATG_p53_CIS: Attagene CIS-FACTORIAL HepG2 Assay for human p53 Transcription Factor (AID 2282994); settings: HepG2 p53 cis-element reporter, Attagene mRNA; actives raise or lower the signal
Cellular tumor antigen p53 (Homo sapiens), sequence (P04637 whole entry, looked up): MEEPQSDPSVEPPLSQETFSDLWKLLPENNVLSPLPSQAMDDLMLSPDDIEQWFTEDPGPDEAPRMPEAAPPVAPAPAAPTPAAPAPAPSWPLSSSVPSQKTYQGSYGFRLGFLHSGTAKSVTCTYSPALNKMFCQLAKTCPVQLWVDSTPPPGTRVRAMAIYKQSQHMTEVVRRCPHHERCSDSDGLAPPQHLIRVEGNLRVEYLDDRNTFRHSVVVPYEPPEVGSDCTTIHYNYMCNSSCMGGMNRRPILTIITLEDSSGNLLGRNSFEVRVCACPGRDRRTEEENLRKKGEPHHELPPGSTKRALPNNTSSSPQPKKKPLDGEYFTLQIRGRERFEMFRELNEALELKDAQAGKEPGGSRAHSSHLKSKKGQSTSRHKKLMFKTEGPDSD
In short: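 HepG2, transient MRTU transfection (cis promoter elements, endogenous TFs); 24 h dosing; RNA isolation, RT-PCR, 6-FAM primer extension, HpaI digest, CE fluorescence; bidirectional fit vs DMSO.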

[8] = BSK_3C_TissueFactor: BioMAP Diversity Plus: 3C Assay for Tissue Factor Biomarker Activity (AID 2282997); settings: BioMAP 3C HUVEC, tissue factor biomarker readout; actives raise or lower the signal
In short: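 Endothelial monolayers (human umbilical vein, primary) are dosed, incubated 24 h, and assayed for Tissue Factor by ELISA; DMSO serves as negative control for bidirectional fitting.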

[9] = BSK_3C_uPAR: BioMAP Diversity Plus: 3C Assay for Urokinase-type plasminogen activator receptor (uPAR) Biomarker Activity (AID 2282998); settings: BioMAP 3C HUVEC, uPAR biomarker ELISA; actives raise or lower the signal
In short: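 A multiplexed primary-cell system built on human umbilical vein endothelium was used, with chemical present for 24 h before reading. Cell-surface uPAR was detected by ELISA; signal change in either direction counted against DMSO.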

[10] = BSK_4H_Eotaxin3: BioMAP Diversity Plus: 4H Assay for Eotaxin 3 Biomarker Activity (AID 2283000); settings: primary human endothelial cells (HUVEC); actives raise or lower the signal
In short: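 ELISA quantitation of CCL26 (Eotaxin-3) protein from chemically dosed human vascular endothelial cells at 24 h; increases and decreases both scored relative to DMSO-treated baseline.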

[11] = molecular target: human Peroxisome Proliferator-activated Receptor alpha (PPARa), PPARA (gene 5465) (UniProt Q07869); assay: ATG_PPARa_TRANS: Attagene TRANS-FACTORIAL HepG2 Assay for human Peroxisome Proliferator-activated Receptor alpha (PPARa) (AID 2283001; active = hit-call score of the fitted dose curve at least 0.9, where 1 is the maximum;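 for AC50: potency for gain of reporter signal over DMSO so agonist or activator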)
human Peroxisome Proliferator-activated Receptor alpha (PPARa), PPARA (gene 5465), sequence (Q07869 whole entry, looked up, the tested form may be a part): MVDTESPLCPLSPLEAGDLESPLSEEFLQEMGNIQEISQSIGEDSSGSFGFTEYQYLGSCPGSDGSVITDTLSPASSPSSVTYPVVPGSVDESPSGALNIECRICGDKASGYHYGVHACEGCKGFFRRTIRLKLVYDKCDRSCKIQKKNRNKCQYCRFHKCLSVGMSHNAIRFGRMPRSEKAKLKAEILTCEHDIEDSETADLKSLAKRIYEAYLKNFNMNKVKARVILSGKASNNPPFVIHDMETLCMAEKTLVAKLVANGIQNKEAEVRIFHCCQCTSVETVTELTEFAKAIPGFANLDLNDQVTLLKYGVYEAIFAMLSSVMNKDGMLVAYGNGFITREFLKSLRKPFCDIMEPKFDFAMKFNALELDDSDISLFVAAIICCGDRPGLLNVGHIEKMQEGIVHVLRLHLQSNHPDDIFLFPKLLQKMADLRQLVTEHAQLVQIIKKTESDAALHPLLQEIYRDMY
In short: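 Reporter transcripts from GAL4-UAS units in transfected HepG2 were quantified 24 h after dosing. Detection used reverse transcription, PCR, fluorescent primer extension and capillary electrophoresis, with DMSO as baseline.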

[12] = read-out: Intercellular Adhesion Molecule 1 (ICAM1), ICAM1 (gene 3383); assay: BSK_3C_ICAM1: BioMAP Diversity Plus: 3C Assay for Intercellular Adhesion Molecule 1 (ICAM1) Biomarker Activity (AID 2283003); settings: primary human endothelial cells (HUVEC); actives raise or lower the signal
In short: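 Primary human umbilical vein endothelial cells in the BioMAP 3C system were exposed to chemicals for 24 h, then ICAM-1 was quantified by ELISA. Activity was fitted bidirectionally against the DMSO negative control baseline.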

[13] = molecular target: human Retinoic Acid Receptor beta (RARb), RARB (gene 5915) (UniProt P10826); assay: ATG_RARb_TRANS: Attagene TRANS-FACTORIAL HepG2 Assay for human Retinoic Acid Receptor beta (AID 2283004; active = hit-call score of the fitted dose curve at least 0.9, where 1 is the maximum)
human Retinoic Acid Receptor beta (RARb), RARB (gene 5915), sequence (P10826 whole entry, looked up, the tested form may be a part): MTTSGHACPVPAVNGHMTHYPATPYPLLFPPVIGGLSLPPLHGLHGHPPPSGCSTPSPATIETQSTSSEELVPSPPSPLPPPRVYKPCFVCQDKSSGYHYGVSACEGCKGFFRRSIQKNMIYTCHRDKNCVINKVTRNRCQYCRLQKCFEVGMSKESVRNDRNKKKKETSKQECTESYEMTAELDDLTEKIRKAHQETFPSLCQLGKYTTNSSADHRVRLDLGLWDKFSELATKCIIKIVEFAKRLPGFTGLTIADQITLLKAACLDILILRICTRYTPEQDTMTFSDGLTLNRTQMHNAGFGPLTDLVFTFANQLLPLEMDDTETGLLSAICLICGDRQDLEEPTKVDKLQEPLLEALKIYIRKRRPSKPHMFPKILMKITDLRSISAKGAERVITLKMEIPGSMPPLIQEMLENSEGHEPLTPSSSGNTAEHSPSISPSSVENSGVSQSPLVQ
In short: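 Fluorescent capillary-electrophoresis detection of GAL4-UAS reporter mRNA defines the endpoint, with induction over DMSO-treated wells scored as activity. Transiently transfected human hepatoma HepG2 cells expressing exogenous NR–Gal4 proteins are exposed to test chemicals for 24 h.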

[14] = BSK_3C_Proliferation: Cell Proliferation Assessment in the BioMAP Diversity Plus: 3C Assay (AID 2283006); settings: primary human endothelial cells (HUVEC);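 for AC50: potency may reflect either rise or fall in cell number versus DMSO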
In short: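 Human umbilical vein endothelial cells were grown sub-confluent and exposed to chemical for 48 h, then fixed with 10% TCA and stained with 0.1% sulforhodamine B; absorbance at 560 nm gave relative cell number, fitted bidirectionally against DMSO baseline.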

[15] = molecular target: Peroxisome proliferator-activated receptor gamma (Homo sapiens) (UniProt P37231); assay: ATG_PPARg_TRANS: Attagene TRANS-FACTORIAL HepG2 Assay for human Peroxisome Proliferator-activated Receptor-gamma (PPARg) (AID 2283007; active = hit-call score of the fitted dose curve at least 0.9, where 1 is the maximum)
Peroxisome proliferator-activated receptor gamma (Homo sapiens), sequence (P37231 whole entry, looked up): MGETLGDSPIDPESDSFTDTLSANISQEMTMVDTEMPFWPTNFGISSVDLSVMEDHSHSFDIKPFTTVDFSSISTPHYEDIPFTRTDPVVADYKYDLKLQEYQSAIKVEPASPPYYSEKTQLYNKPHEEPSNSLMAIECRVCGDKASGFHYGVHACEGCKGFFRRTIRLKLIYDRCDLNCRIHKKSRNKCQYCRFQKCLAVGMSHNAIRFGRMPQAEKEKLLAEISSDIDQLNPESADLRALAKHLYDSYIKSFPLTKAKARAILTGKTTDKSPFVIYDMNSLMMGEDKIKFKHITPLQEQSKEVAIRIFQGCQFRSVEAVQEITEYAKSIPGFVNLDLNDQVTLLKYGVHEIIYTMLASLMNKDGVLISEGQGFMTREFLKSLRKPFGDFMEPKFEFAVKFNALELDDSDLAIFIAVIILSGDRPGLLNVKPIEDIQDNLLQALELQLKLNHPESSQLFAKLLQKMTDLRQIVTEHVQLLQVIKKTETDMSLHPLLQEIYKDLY
In short: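 Human hepatoma HepG2, transient MRTU transfection, 24 h treatment. mRNA reporter signal by RT-PCR plus capillary electrophoresis, fluorescence detection; fitted for increase over DMSO negative control.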

[16] = molecular target: Nuclear receptor subfamily 1 group I member 2 (Homo sapiens) (UniProt O75469); assay: ATG_PXR_TRANS: Attagene TRANS-FACTORIAL HepG2 Assay for human Pregnane X Receptor (PXR) (AID 2283008; active = hit-call score of the fitted dose curve at least 0.9, where 1 is the maximum)
Nuclear receptor subfamily 1 group I member 2 (Homo sapiens), sequence (O75469 whole entry, looked up, the tested form may be a part): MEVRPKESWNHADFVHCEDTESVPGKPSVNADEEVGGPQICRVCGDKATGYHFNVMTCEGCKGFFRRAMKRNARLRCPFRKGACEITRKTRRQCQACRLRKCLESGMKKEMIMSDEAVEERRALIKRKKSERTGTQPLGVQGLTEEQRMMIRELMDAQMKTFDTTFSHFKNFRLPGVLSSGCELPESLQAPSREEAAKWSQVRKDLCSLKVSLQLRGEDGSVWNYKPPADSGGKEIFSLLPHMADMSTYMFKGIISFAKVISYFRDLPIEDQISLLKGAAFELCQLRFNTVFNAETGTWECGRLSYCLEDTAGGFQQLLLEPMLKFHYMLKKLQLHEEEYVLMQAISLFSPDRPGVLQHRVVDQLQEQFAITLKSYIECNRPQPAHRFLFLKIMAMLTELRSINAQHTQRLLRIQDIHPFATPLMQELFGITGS
In short: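 Read-out is fluorescence of labelled reporter cDNA fragments separated by capillary electrophoresis after RT-PCR and HpaI digestion. Source: HepG2 cells carrying PXR-GAL4/UAS reporter constructs, treated 24 h; activity fitted upward relative to DMSO.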

[17] = BSK_3C_VCAM1: BioMAP Diversity Plus: 3C Assay for Vascular cell adhesion molecule 1 (VCAM1) Biomarker Activity (AID 2282999); settings: BioMAP 3C HUVEC, VCAM1 ELISA, cytokine-stimulated; actives raise or lower the signal
In short: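 Endothelial cells from human umbilical vein are treated with test chemical. At 24 h, VCAM-1 is measured by ELISA, and responses in either direction are fitted relative to DMSO.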

[18] = molecular target: human Peroxisome Proliferator-activated Receptor delta (PPARd), PPARD (gene 5467) (UniProt Q03181); assay: ATG_PPARd_TRANS: Attagene TRANS-FACTORIAL HepG2 Assay for human Peroxisome Proliferator-activated Receptor delta (PPARd) (AID 2283002; active = hit-call score of the fitted dose curve at least 0.9, where 1 is the maximum)
human Peroxisome Proliferator-activated Receptor delta (PPARd), PPARD (gene 5467), sequence (Q03181 whole entry, looked up, the tested form may be a part): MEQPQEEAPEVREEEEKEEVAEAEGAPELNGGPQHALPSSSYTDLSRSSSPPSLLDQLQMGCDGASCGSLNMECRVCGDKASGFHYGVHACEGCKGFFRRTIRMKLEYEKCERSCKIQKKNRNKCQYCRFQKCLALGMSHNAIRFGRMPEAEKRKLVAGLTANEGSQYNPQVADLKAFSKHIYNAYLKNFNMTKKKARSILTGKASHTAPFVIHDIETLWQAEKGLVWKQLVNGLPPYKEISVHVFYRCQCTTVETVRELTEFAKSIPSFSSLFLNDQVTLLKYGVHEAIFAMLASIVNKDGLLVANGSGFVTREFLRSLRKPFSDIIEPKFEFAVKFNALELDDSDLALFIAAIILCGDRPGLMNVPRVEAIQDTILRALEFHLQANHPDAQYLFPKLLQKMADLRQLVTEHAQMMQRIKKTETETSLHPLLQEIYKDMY
In short: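 Read-out is induced reporter mRNA, quantified by RT-PCR with fluorescent labelling and capillary electrophoresis after 24 h dosing. Cells are HepG2 transiently carrying multiple GAL4-UAS reporter units driven by exogenous NR-GAL4 chimeras; DMSO serves as baseline.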

[19] = molecular target: human Retinoic Acid Receptor gamma (RARg), RARG (gene 5916) (UniProt P13631); assay: ATG_RARg_TRANS: Attagene TRANS-FACTORIAL HepG2 Assay for human Retinoic Acid Receptor gamma (RARg) (AID 2283009; active = hit-call score of the fitted dose curve at least 0.9, where 1 is the maximum)
human Retinoic Acid Receptor gamma (RARg), RARG (gene 5916), sequence (P13631 whole entry, looked up, the tested form may be a part): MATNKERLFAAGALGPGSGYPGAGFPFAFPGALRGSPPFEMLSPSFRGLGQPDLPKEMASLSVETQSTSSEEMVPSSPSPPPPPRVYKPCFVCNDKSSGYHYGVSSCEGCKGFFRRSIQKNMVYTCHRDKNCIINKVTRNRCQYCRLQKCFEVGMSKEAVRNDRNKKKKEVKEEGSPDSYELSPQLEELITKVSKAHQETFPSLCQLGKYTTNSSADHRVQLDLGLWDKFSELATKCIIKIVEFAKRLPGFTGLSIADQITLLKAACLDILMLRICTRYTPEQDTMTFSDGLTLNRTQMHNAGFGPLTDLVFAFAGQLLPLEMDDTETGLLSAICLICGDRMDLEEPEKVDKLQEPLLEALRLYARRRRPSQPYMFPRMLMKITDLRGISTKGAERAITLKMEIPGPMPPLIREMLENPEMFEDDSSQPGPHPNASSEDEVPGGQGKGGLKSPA
In short: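 HepG2 cells transiently transfected with multiplexed reporter units expressing chimeric RARg-GAL4 and GAL4-UAS-driven reporters; 24 h compound exposure. Reporter mRNA quantified by RT-PCR with fluorescent labelling and capillary electrophoresis; gain-of-signal fitted relative to DMSO baseline.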

[20] = molecular target: Retinoic acid receptor alpha (Homo sapiens) (UniProt P10276); assay: ATG_RARa_TRANS: Attagene TRANS-FACTORIAL HepG2 Assay for human Retinoic Acid Receptor alpha (RARa) (AID 2283005; active = hit-call score of the fitted dose curve at least 0.9, where 1 is the maximum)
Retinoic acid receptor alpha (Homo sapiens), sequence (P10276 whole entry, looked up, the tested form may be a part): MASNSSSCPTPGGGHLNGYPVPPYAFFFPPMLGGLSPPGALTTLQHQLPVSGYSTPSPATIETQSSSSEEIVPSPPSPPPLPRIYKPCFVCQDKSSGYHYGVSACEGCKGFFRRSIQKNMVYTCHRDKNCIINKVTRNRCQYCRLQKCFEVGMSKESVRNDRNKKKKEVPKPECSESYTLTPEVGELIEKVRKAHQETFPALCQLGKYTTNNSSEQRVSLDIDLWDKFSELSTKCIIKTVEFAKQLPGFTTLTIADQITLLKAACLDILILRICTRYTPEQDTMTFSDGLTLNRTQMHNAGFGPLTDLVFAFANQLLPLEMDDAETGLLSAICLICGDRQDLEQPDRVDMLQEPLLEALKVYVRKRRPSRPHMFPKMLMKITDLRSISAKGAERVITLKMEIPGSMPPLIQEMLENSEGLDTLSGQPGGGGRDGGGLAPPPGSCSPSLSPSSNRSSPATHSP
In short: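 Reporter transcripts, measured by RT-PCR with fluorescent labeling and capillary electrophoresis after 24 h dosing, reflect activity of an exogenous human RARa–GAL4 fusion in transiently transfected HepG2. Fitted for increase relative to DMSO.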

Measured: AC50

O=C(O)C(F)(F)C(F)(F)C(F)(F)OC(F)(F)F
active: [11] 61.4 µM
not listed: [17] | [18] | [19] | [20]
inactive: all other assays above

CCN(CC)c1ccc(N=Nc2ccccc2)cc1
active: [1] 35.4 µM | [5] 3.86 µM | [9] 20 µM | [17] 20 µM | [10] 13 µM | [14] 12 µM | [15] 4.67 µM | [16] 4.22 µM
not listed: [13] | [20]
inactive: all other assays above

C[Si](Cl)(Cl)CCC(F)(F)C(F)(F)C(F)(F)C(F)(F)C(F)(F)C(F)(F)F
not listed: [15] | [16] | [19]
inactive: all other assays above

CCOC(C=C(C)CCC=C(C)C)OCC
active: [5] 46.5 µM | [8] 30.9 µM | [9] 31.3 µM | [10] 29.3 µM | [12] 34.5 µM | [14] 28.1 µM | [16] 26.5 µM
not listed: [13] | [15] | [17] | [19] | [20]
inactive: all other assays above

FC(F)(F)C(F)(F)C(F)(F)C(F)(F)C(F)(F)C(F)(F)C(F)(F)CCI
active: [5] 30.6 µM
not listed: [13] | [15] | [17] | [19] | [20]
inactive: all other assays above

O=C=NCc1cccc(CN=C=O)c1
not listed: [11] | [13] | [15] | [17] | [19] | [20]
inactive: all other assays above

Cc1ccc(S(=O)(=O)C(I)I)cc1
inactive: [18] | [15]
active: [1] 7.84 µM | [2] 8.6 µM | [3] 8.6 µM | [4] 19.5 µM | [5] 15.9 µM | [6] 8.98 µM | [7] 8.91 µM | [8] 1.85 µM | [9] 1.45 µM | [17] 3.06 µM | [10] 1.84 µM | [12] 3.35 µM | [14] 0.593 µM

CC1CCCCC1
inactive: [1] | [2] | [3] | [4] | [5] | [6] | [7] | [11] | [20] | [15] | [16]

O=C(Cl)c1ccc(Cl)cc1Cl
not listed: [8] | [9] | [10] | [12] | [13] | [14] | [16] | [17]
inactive: all other assays above

O=C(c1ccccc1)c1ccc(Cl)cc1
active: [5] 132 µM | [16] 37.1 µM
inactive: [1] | [2] | [3] | [4] | [6] | [7] | [18]

O=C1OC(=O)c2ccc3c4c(ccc1c24)C(=O)OC3=O
inactive: [1] | [2] | [3] | [4] | [5] | [6] | [7] | [18] | [16]

CC(O)C#CC(C)O (stereo unspecified)
inactive: [6] | [11] | [18] | [13] | [20] | [16]
active: [1] 143 µM | [2] 127 µM | [3] 53.3 µM | [4] 84 µM | [5] 24.9 µM | [7] 167 µM | [15] 41.1 µM

CCCCCCCCCCCCCCCCC
inactive: [1] | [2] | [3] | [4] | [5] | [6] | [7] | [11] | [18]

CCOC(=O)C1CC(=O)C(=C(O)C2CC2)C(=O)C1 (stereo unspecified)
inactive: [1] | [2] | [3] | [4] | [5] | [6] | [7] | [18] | [15] | [16]

CCn1c2ccccc2c2ccccc21
active: [2] 152 µM | [5] 157 µM | [6] 100 µM | [16] 10.3 µM
inactive: [1] | [3] | [4] | [7] | [11] | [18] | [13] | [20] | [15]

COCCOCCC[Si](C)(O[Si](C)(C)C)O[Si](C)(C)C
inactive: [1] | [2] | [3] | [4] | [7] | [18] | [13] | [15]
active: [5] 1.64 µM | [6] 3.74 µM | [16] 1.47 µM

CO[Si](CCCOCC1CO1)(OC)OC (stereo unspecified)
inactive: [1] | [2] | [3] | [4] | [6] | [7] | [18]
active: [5] 73.2 µM

C[Si](C)O[Si](C)C
inactive: [1] | [2] | [3] | [4] | [5] | [6] | [7] | [11] | [18] | [13]

CN1CN(C)CN(C)C1
active: [6] 165 µM
inactive: [1] | [2] | [3] | [4] | [5] | [7] | [11] | [13] | [20] | [19]
